# The list is not random: actives were taken first. Their share in the collection is about 3.9%.
# HIF-2a inh: HIF-2a inhibition | 360,000 tested, 0.72% active | AID 624352 | 786-0 RCC cells HIF-2a reporter, luciferase luminescence, overnight | inhibition, % at 18.8 µM;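 active = inhibition of the luminescence signal of 40% or more relative to plate controls, in a single-dose primary screen at 18.75 µM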
# aSyn 5UTR inh: MLPCN primary screen, SNCA 5' untranslated region; alpha-synuclein 5'UTR reporter, inhibitor activity; inhibition, % (tested at 7.5 µM); 300,000 tested, 0.82% active; AID 1813; in the data active = inhibition above about 60%;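 note: H4 neuroglioblastoma cells stably carrying SNCA 5'UTR luciferase fusion; 0% = DMSO wells and 100% = positive control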
# TRAIL sens C8: caspase-8 TRAIL sensitization; NB7+C8 cells + TRAIL, ATPlite viability luminescence; inhibition (viability loss, TRAIL sensitization), % at 10 µM; 360,000 tested, 1% active;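 active = compounds causing at least 50% loss of cell viability in the single-dose screen, relative to plate controls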
# TROY signal inh: TROY signaling inhibition. Q293 LMP1-TROYcd NF-kB luciferase reporter, 4 h. inhibition, % at 10 µM. 360,000 tested, 0.98% active;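 active = compounds whose plate-normalised and pattern-corrected inhibition of the luciferase reporter signal at the single screening dose is 50% or more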
# TWEAK Fn14 block: TWEAK-Fn14 signaling inhibition | TWEAK-stimulated Fn14 reporter cells, luciferase luminescence, 8 h | inhibition, % at 10 µM | 360,000 tested, 2% active; in the data active = inhibition above about 50%
# HSP90 inh: blocks HSP90-mediated luciferase refolding in reticulocyte lysate | 290,000 tested, 0.91% active | Rabbit reticulocyte lysate, luciferase refolding luminescence, 3 h | inhibition, % at 5.6 µM;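 active = inhibition above the screen-wide mean plus 3 SD, computed separately per campaign, cut at about 16% in these data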;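 note: 0% = DMSO wells and 100% = 60 µM geldanamycin wells; inhibitors lower the luminescence because luciferase stays unfolded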
# Mdm2 MdmX conf: Mdm2/MdmX (human) interaction inhibition, confirmed; shares compounds with HIF-2a inh; SaOS-2 split-luciferase Mdm2/MdmX complementation, luminescence; inhibition, % at 8 µM; 740 tested, 99% active; AID 504601;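 active = mean inhibition of the luminescence signal across two replicates at or above 26 percent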
# Target sequence (O15151 whole entry, looked up): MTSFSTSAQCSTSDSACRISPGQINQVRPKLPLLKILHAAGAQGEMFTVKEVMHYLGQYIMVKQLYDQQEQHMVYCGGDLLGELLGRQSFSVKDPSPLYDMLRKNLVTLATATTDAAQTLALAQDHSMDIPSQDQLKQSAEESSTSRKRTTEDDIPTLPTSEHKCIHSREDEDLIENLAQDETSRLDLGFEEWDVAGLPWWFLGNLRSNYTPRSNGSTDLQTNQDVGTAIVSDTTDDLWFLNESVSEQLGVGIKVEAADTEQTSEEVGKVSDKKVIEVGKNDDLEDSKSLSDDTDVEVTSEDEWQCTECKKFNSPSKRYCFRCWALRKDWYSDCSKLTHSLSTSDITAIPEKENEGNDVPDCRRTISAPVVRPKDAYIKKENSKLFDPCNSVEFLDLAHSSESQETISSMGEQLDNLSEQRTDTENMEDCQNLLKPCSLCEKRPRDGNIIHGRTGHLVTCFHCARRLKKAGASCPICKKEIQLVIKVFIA
# Target sequence (Q00987 whole entry, looked up): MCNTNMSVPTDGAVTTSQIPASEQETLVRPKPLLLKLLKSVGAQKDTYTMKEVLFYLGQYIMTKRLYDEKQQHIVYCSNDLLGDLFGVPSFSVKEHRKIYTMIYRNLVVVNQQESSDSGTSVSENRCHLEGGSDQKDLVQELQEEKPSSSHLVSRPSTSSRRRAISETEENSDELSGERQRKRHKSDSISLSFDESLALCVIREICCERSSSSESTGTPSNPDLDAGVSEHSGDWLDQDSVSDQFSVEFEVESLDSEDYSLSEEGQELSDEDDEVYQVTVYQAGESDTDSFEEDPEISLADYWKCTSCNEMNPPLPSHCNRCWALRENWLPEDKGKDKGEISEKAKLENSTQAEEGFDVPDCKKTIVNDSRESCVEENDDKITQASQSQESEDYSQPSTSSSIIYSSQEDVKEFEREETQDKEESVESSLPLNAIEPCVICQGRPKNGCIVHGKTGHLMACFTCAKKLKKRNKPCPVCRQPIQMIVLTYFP
# HIF-2a conf: HIF-2a inhibition, single concentration confirmation | shares compounds with HIF-2a inh | 786-0 RCC cells, HIF-2a luciferase reporter luminescence, overnight | inhibition, % at 18.8 µM | 1,800 tested, 56% active | AID 651580;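 active = mean inhibition across four replicates of at least 40 percent at the single tested concentration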
# HIF-1a counter: counter-screen for HIF-2a inhibitors: HIF-1a inhibition in MiaPaCa-2 cells; MiaPaCa-2 HIF-1a luciferase reporter, desferoxamine, overnight; 1,800 tested, 72% active; shares compounds with HIF-2a inh; inhibition, % at 18.8 µM;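 active = mean inhibition of the reporter signal across four replicates at the single tested dose of 50% or more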
# Numbers without * were called inactive; nt = no result shown.
SMILES,HIF-2a inh,aSyn 5UTR inh,TRAIL sens C8,TROY signal inh,TWEAK Fn14 block,HSP90 inh,HIF-2a conf,HIF-1a counter,others
COc1ccc(-c2cc3cc(OC)c(OC)cc3cn2)cc1,-184,nt,-1,-49,-58,nt,nt,nt,
COc1ccc(Cn2c(SCc3ccc(C)cc3)nc3cc(OC)c(OC)cc3c2=N)cc1Cl,91*,119*,93*,27,-2,0,60*,105*,Mdm2 MdmX conf=103*
CCc1ccc(-c2nc(CS(=O)CC(=O)NCc3ccccc3)c(C)o2)cc1 (stereo not drawn),50*,-4,-3,21,57*,0,45*,55*,
CC(=O)c1ccc(Nc2cc(C)nc3c(C)cc(C)cc23)cc1,59*,21,-19,-7,-3,2,18,85*,
CCCC(=O)N(Cc1cc2cc(OC)ccc2[nH]c1=O)c1ccccc1OC,14,nt,3,-6,-9,nt,nt,nt,
CSC1=NC=C(C#N)C2=NC(c3c(Cl)cccc3Cl)NN12 (stereo not drawn),65*,nt,-11,-1,2,nt,1,5,
COC(=O)[C@]12CCCCC=C1N(Cc1ccc3c(c1)OCO3)C(=O)[C@H](CC(=O)NCc1ccccc1)C2,9,nt,-3,nt,nt,nt,nt,nt,
CC(C)(C)C1C/C(=C/c2ccccn2)C(=O)/C(=C/c2ccccn2)C1 (stereo not drawn),96*,103*,15,1,-30,4,nt,nt,Mdm2 MdmX conf=103*
Cn1c(=O)c2c(nc(NCc3ccco3)n2C)n(C)c1=O,-4,29,-10,8,15,-3,nt,nt,
CCOC(=O)c1c(NC(=O)CN2CCN(S(=O)(=O)c3cc(Cl)ccc3Cl)CC2)sc(C(=O)N(C)C)c1C,22,nt,25,9,19,nt,nt,nt,
CN(C)CCCn1cnc2c(c1=N)C(c1ccccc1)c1ccc3ccccc3c1O2 (stereo not drawn),93*,90*,71*,-29,-85,1,10,106*,Mdm2 MdmX conf=103*
C=CCn1c(C)cc(C(=O)CSc2ccc(NC(C)=O)cc2)c1C,50*,0,2,19,43,4,67*,43,
Cc1ccccc1C(=O)NNC(=O)C1CCN(C(=O)Nc2ccccc2)CC1,-4,-3,3,5,-9,nt,nt,nt,
COCCn1c(C)cc(/C=C(\C#N)C(=O)OCC(=O)N(C)c2c(N)n(Cc3ccccc3)c(=O)[nH]c2=O)c1C,1,-5,-1,-3,19,nt,nt,nt,
COc1ccc2c(c1O)C(=O)c1ccccc1C2=O,nt,17,nt,nt,nt,3,nt,nt,
CCc1nnc(NC(=O)c2nc(S(=O)(=O)Cc3cccc(C)c3)ncc2Cl)s1,85*,-114,98*,46,97*,4,nt,nt,Mdm2 MdmX conf=103*
COc1ccc([C@H]2C[C@H](O)[C@@H](n3cc(-c4ccc(F)cc4)nn3)CN2Cc2cccs2)cc1,77*,nt,36,38,42,nt,30,104*,
COC(=O)[C@@]12C[C@@H](CC(=O)NCCc3ccccc3OC)C(=O)N(Cc3ccco3)C1=CCC(C)(C)C2,-5,nt,-14,nt,nt,nt,nt,nt,
Cc1ccc(C)c(N=Nc2ccc(O)c3ncccc23)c1,16,33,30,78*,81*,2,nt,nt,Mdm2 MdmX conf=100*
CC(C)C[C@H]1CN([C@@H](CC(C)C)CN2CCCC2CN2C(=S)NC[C@@H]2Cc2ccccc2)C(=S)N1CCc1ccccc1 (stereo partly drawn),11,nt,-7,-39,6,nt,nt,nt,
CCCC(=O)OCCNc1cc(Sc2nc3ccccc3[nH]2)c2nonc2c1[N+](=O)[O-],94*,-2,6,44,40,1,69*,74*,Mdm2 MdmX conf=103*
COC(=O)c1c(-c2ccc(OC)cc2)sc2ccc(N3CCOCC3)cc12,-176,nt,13,-61,-54,nt,nt,nt,
COc1ccc(C(C(=O)NC2CCCCC2)N(C(=O)CCl)c2ccc(Cl)cc2)cc1 (stereo not drawn),27,6,96*,9,54*,2,nt,nt,Mdm2 MdmX conf=98*
O=[N+]([O-])c1ccc(Oc2cccc3cccnc23)c([N+](=O)[O-])c1,41*,-17,-17,-31,20,0,14,-8,
CN1OC[C@@H]2CN(Cc3ccc4c(c3)OCO4)[C@H](c3ccc(N4CCCCC4)cc3)C[C@@H]21,-5,nt,6,12,-22,nt,nt,nt,

# Screening results as filed in PubChem BioAssay.
